Measurements from PubChem BioAssay AID1159580 (chemical genetic matrix, 2015).
Screen size: about 5,500 compounds; about 2,000 (36%) were called active. About 18% were inconclusive and are not listed. No stated cut-off is given here; in the data, active means normalized growth mostly below about 0.91 (no sharp cut-off); inconclusive means no clear call, values can overlap the other calls; inactive means mostly above about 0.92. The list shows a part of the results.

Experiment: chemical genetic growth profiling, strain panel (AID 1159580);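 further: tested at 20 µM; growth read once vehicle control cultures reached saturation at 30 °C; 1 = growth at the plate median or of vehicle wells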
Settings: growth OD

Measured: normalized growth

Oc1ccc(Cl)cc1
inactive: S. cerevisiae deletion strains, locus YJR075W, strain HOC1, stronger effect = lower value 0.993 | S. cerevisiae deletion strains, locus YKL009W, strain mrt4, stronger effect = lower value 0.972 | S. cerevisiae deletion strains, locus YKL068W, stronger effect = lower value 0.985 | S. cerevisiae deletion strains, locus YKL085W, strain MDH1 (second series), stronger effect = lower value 0.978 | S. cerevisiae deletion strains, locus YKL085W, strain MDH1, stronger effect = lower value 0.978 | S. cerevisiae deletion strains, locus YKL160W, strain elf1, stronger effect = lower value 1.03 | S. cerevisiae deletion strains, locus YKL190W, strain CNB1, stronger effect = lower value 0.993 | S. cerevisiae deletion strains, locus YKR001C, strain vps1, stronger effect = lower value 0.996 | S. cerevisiae deletion strains, locus YKR026C, strain gcn3, stronger effect = lower value 1.02 | S. cerevisiae deletion strains, locus YKR091W, strain srl3, stronger effect = lower value 1.01 | S. cerevisiae deletion strains, locus YLL001W, strain dnm1, stronger effect = lower value 1.02 | S. cerevisiae deletion strains, locus YLL026W, stronger effect = lower value 1.02 | S. cerevisiae deletion strains, locus YLL041C, strain sdh2, stronger effect = lower value 1.01 | S. cerevisiae deletion strains, locus YLR027C, strain aat2, stronger effect = lower value 0.999 | S. cerevisiae deletion strains, locus YLR039C, strain RIC1, stronger effect = lower value 0.983 | S. cerevisiae deletion strains, locus YLR058C, strain SHM2, stronger effect = lower value 0.989 | S. cerevisiae deletion strains, locus YLR102C, strain apc9, stronger effect = lower value 0.976 | S. cerevisiae deletion strains, locus YLR113W, strain HOG1, stronger effect = lower value 1 | S. cerevisiae deletion strains, locus YLR221C, strain rsa3, stronger effect = lower value 1.01 | S. cerevisiae deletion strains, locus YLR258W, strain gsy2, stronger effect = lower value 1 | S. cerevisiae deletion strains, locus YLR262C, strain YPT6 (second series), stronger effect = lower value 1.02 | S. cerevisiae deletion strains, locus YLR262C, strain YPT6, stronger effect = lower value 0.986 | S. cerevisiae deletion strains, locus YLR268W, strain sec22, stronger effect = lower value 0.93 | S. cerevisiae deletion strains, locus YLR320W, strain mms22, stronger effect = lower value 1.03 | S. cerevisiae deletion strains, locus YLR330W, strain CHS5, stronger effect = lower value 0.99 | S. cerevisiae deletion strains, locus YLR342W, strain FKS1 (second series), stronger effect = lower value 0.995 | S. cerevisiae deletion strains, locus YLR342W, strain FKS1, stronger effect = lower value 1.01 | S. cerevisiae deletion strains, locus YLR357W, strain rsc2, stronger effect = lower value 1.04 | S. cerevisiae deletion strains, locus YLR370C, strain arc18, stronger effect = lower value 1.01 | S. cerevisiae deletion strains, locus YLR371W, strain rom2, stronger effect = lower value 0.962 | S. cerevisiae deletion strains, locus YLR384C, strain iki3, stronger effect = lower value 1.01 | S. cerevisiae deletion strains, locus YLR418C, strain cdc73, stronger effect = lower value 0.986 | S. cerevisiae deletion strains, locus YML016C, strain PPZ1, stronger effect = lower value 0.99 | S. cerevisiae deletion strains, locus YML032C, strain rad52, stronger effect = lower value 0.963 | S. cerevisiae deletion strains, locus YML120C, strain ndi1, stronger effect = lower value 1.01 | S. cerevisiae deletion strains, locus YML124C, strain tub3, stronger effect = lower value 0.975 | S. cerevisiae deletion strains, locus YMR058W, strain fet3, stronger effect = lower value 1.01 | S. cerevisiae deletion strains, locus YMR078C, strain ctf18, stronger effect = lower value 0.968 | S. cerevisiae deletion strains, locus YMR125W, strain sto1, stronger effect = lower value 1.01 | S. cerevisiae deletion strains, locus YMR129W, stronger effect = lower value 1.01 | S. cerevisiae deletion strains, locus YMR205C, strain PFK2, stronger effect = lower value 1.03 | S. cerevisiae deletion strains, locus YMR223W, strain ubp8, stronger effect = lower value 1 | S. cerevisiae deletion strains, locus YMR231W, strain pep5, stronger effect = lower value 1.01 | S. cerevisiae deletion strains, locus YMR307W, strain GAS1, stronger effect = lower value 1 | S. cerevisiae deletion strains, locus YNL067W, strain RPL9B, stronger effect = lower value 0.996 | S. cerevisiae deletion strains, locus YNL071W, strain lat1, stronger effect = lower value 1.01 | S. cerevisiae deletion strains, locus YNL128W, strain TEP1, stronger effect = lower value 0.978 | S. cerevisiae deletion strains, locus YNL153C, strain GIM3, stronger effect = lower value 1 | S. cerevisiae deletion strains, locus YNL183C, strain NPR1, stronger effect = lower value 0.941 | S. cerevisiae deletion strains, locus YNL209W, strain ssb2, stronger effect = lower value 1 | S. cerevisiae deletion strains, locus YNL233W, strain BNI4, stronger effect = lower value 0.988 | S. cerevisiae deletion strains, locus YNL248C, strain rpa49, stronger effect = lower value 1 | S. cerevisiae deletion strains, locus YNL250W, strain rad50, stronger effect = lower value 0.97 | S. cerevisiae deletion strains, locus YNL271C, strain bni1, stronger effect = lower value 0.975 | S. cerevisiae deletion strains, locus YNL298W, strain CLA4, stronger effect = lower value 0.971 | S. cerevisiae deletion strains, locus YNL307C, strain MCK1, stronger effect = lower value 0.968 | S. cerevisiae deletion strains, locus YNL322C, strain KRE1 (second series), stronger effect = lower value 1.02 | S. cerevisiae deletion strains, locus YNL322C, strain KRE1, stronger effect = lower value 0.992 | S. cerevisiae deletion strains, locus YNR049C, strain mso1, stronger effect = lower value 1.01 | S. cerevisiae deletion strains, locus YNR052C, strain pop2, stronger effect = lower value 0.973 | S. cerevisiae deletion strains, locus YOL006C, strain TOP1, stronger effect = lower value 1.03 | S. cerevisiae deletion strains, locus YOL012C, strain htz1 0.904 | S. cerevisiae deletion strains, locus YOL147C, strain pex11, stronger effect = lower value 0.986 | S. cerevisiae deletion strains, locus YOR001W, strain rrp6, stronger effect = lower value 0.972 | S. cerevisiae deletion strains, locus YOR061W, strain CKA2, stronger effect = lower value 0.98 | S. cerevisiae deletion strains, locus YOR069W, strain VPS5, stronger effect = lower value 0.989 | S. cerevisiae deletion strains, locus YOR070C, strain gyp1, stronger effect = lower value 1 | S. cerevisiae deletion strains, locus YOR080W, strain dia2, stronger effect = lower value 1.01 | S. cerevisiae deletion strains, locus YOR083W, strain WHI5, stronger effect = lower value 1.02 | S. cerevisiae deletion strains, locus YOR106W, strain vam3, stronger effect = lower value 1.02 | S. cerevisiae deletion strains, locus YOR136W, strain idh2, stronger effect = lower value 0.98 | S. cerevisiae deletion strains, locus YOR144C, strain elg1, stronger effect = lower value 0.978 | S. cerevisiae deletion strains, locus YOR184W, strain ser1, stronger effect = lower value 0.961 | S. cerevisiae deletion strains, locus YOR231W, strain MKK1, stronger effect = lower value 0.979 | S. cerevisiae deletion strains, locus YOR265W, strain rbl2, stronger effect = lower value 1.02 | S. cerevisiae deletion strains, locus YOR270C, strain vph1, stronger effect = lower value 1.02 | S. cerevisiae deletion strains, locus YOR290C, strain snf2, stronger effect = lower value 0.999 | S. cerevisiae deletion strains, locus YOR316C, strain cot1, stronger effect = lower value 0.974 | S. cerevisiae deletion strains, locus YPL051W, strain arl3, stronger effect = lower value 1.01 | S. cerevisiae deletion strains, locus YPL078C, strain atp4, stronger effect = lower value 1.01 | S. cerevisiae deletion strains, locus YPL106C, strain sse1, stronger effect = lower value 1.04 | S. cerevisiae deletion strains, locus YPL240C, strain hsp82, stronger effect = lower value 1.01 | S. cerevisiae deletion strains, locus YPL241C, strain CIN2, stronger effect = lower value 0.997 | S. cerevisiae deletion strains, locus YPL256C, strain CLN2, stronger effect = lower value 0.978 | S. cerevisiae deletion strains, locus YPR119W, strain clb2, stronger effect = lower value 0.98 | S. cerevisiae deletion strains, locus YPR141C, strain kar3, stronger effect = lower value 0.976 | S. cerevisiae deletion strains, locus YPR163C, strain tif3, stronger effect = lower value 0.983 | S. cerevisiae deletion strains, locus YPR167C, strain met16, stronger effect = lower value 0.974 | S. cerevisiae deletion strains, strain wtn01, stronger effect = lower value 0.971 | S. cerevisiae strains, strain wild type, stronger effect = lower value 0.995
